Bioassay records deposited in PubChem BioAssay by several laboratories.
PREPL inh: human PREPL enzyme inhibition. Q4J6C6. recombinant PREPL, fluorescence polarization activity-based probe. inhibition, % at 5.96 µM. 320,000 compounds, 0.68% hits; in the data active means inhibition above about 43%;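 further: 0% = enzyme with DMSO and 100% = wells lacking enzyme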
GRK2 aptamer HTS: blocks RNA aptamer binding to human GRK2 | P25098 | bead flow cytometry, FAM-aptamer displacement from GRK2 | inhibition of aptamer binding, % at 10 µM | 330,000 compounds, 0.59% hits | AID 488847;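 active means inhibition of aptamer binding above 40%, roughly 3 SD of noise, on plates passing a quality check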;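 further: median bead fluorescence of bound FAM aptamer so fluorescent compounds give negative values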
Target sequence (P25098 whole entry, looked up): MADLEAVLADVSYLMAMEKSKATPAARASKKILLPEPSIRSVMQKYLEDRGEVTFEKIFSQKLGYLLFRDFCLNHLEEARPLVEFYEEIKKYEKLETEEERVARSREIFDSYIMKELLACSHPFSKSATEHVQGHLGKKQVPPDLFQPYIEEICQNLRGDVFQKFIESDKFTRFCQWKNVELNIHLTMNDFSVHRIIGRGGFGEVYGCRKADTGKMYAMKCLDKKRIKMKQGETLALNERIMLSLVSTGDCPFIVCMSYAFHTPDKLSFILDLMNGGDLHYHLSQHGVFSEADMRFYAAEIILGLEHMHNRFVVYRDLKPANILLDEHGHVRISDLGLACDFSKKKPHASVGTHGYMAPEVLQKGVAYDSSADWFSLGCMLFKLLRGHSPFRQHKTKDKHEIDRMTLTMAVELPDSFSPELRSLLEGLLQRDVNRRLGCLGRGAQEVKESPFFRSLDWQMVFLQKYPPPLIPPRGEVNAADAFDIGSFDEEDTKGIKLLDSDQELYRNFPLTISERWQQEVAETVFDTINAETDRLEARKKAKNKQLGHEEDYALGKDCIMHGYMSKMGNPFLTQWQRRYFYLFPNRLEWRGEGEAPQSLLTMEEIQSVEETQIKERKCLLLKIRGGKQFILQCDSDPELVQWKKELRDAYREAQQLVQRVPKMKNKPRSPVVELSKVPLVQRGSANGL
GASC-1 inh: inhibitors of human GASC-1 (JMJD2C) demethylase | Q9H3R0 | inhibition, % at 2.35 µM | GST-JMJD2C(1-420) H3K9me3 demethylation, DELFIA europium | 330,000 compounds, 0.069% hits;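 active means more than half of a compound's replicate wells show inhibition beyond 50%, single wells judged on their own value; inconclusive means some, but no more than half, of replicates pass 50% inhibition; inactive means no replicate passes 50% inhibition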;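 further: signal counts dimethyl H3K9 product captured on neutravidin plate; 0% = median of DMSO wells and 100% = 0.3 times that DMSO median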
DSG3 Ab inh: inhibitors of pemphigus antibody binding to human desmoglein-3 | P32926 | DSG3-coupled beads, scFv-anti-DSG3-GFP binding, flow cytometry; stronger effect = lower value | binding (percent of control), % at 10 µM | 310,000 compounds, 0.48% hits | AID 588358;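 active means binding more than 3 SD below its plate's average and above zero; inconclusive means below that plate limit but binding exactly zero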
VLA-4 inh: inhibition in a human VLA-4 binding assay | P13612 | VLA-4 expressing cells, ligand binding flow cytometry | inhibition, % (about 7 µM as worked out from the volumes in the protocol) | 330,000 compounds, 0.2% hits | AID 2557; in the data active means inhibition above about 50%
GRK2 CP1: human GRK2 inhibition confirmation, cherry pick 1 | shares compounds with GRK2 aptamer HTS | bead-bound GRK2, FAM-aptamer displacement, flow cytometry | aptamer displacement, % at 10 µM | 2,000 compounds, 4% hits | AID 504451;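 active means aptamer displacement above 40%, near three times the noise of non-fluorescent compounds, on plates passing quality checks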;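 further: negative values mostly reflect intrinsic compound fluorescence rather than true enhancement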
Aptamer quench: counter-screen for GRK2 aptamer inhibitors: fluorescent aptamer quenchers. shares compounds with GRK2 aptamer HTS. Fluorescent RNA aptamer beads, quenching, flow cytometry; stronger effect = higher value. fluorescence change (kMESF span), kMESF (no concentration beside the values). 110 tested, under 10 active;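 active means compounds whose bead fluorescence drops by more than 37 kMESF across the dose range, marking them as dye quenchers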
FAM quench CP1: quenches fluorescent RNA aptamer, GRK2 hit artifact. shares compounds with GRK2 aptamer HTS. Carboxyfluorescein RNA aptamer on beads, flow cytometry quenching; stronger effect = lower value. fluorescence response (% of DMSO), % at 10 µM. 2,000 tested, under 10 active;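 active means compounds that quench the bead-bound fluorescent RNA probe, cutting fluorescence to under half of the solvent control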;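 further: counterscreen run without GRK2 so only probe quenching by compound is measured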
GRK2 CP2: confirmation of human GRK2 inhibitors binding RNA aptamer site. shares compounds with GRK2 aptamer HTS. bead-bound GRK2, FAM-aptamer displacement, flow cytometry. inhibition of aptamer binding, % at 10 µM. AID 504782. 360 tested, under 10 active;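 active means inhibition of aptamer binding above 40%, about triple the noise seen with nonglowing compounds, on plates passing quality control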;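 further: negative values mostly come from compounds that fluoresce themselves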
FAM quench SP: quenches fluorescent RNA aptamer, GRK2 hit artifact. carboxyfluorescein RNA aptamer beads, flow cytometry quenching; stronger effect = lower value. AID 588494. shares compounds with GRK2 aptamer HTS. fluorescence response vs DMSO, % at 10 µM. 360 tested, under 10 active;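 active means response vs DMSO under 50%, meaning signal dropped by over half, treated as fluorescence quencher; inconclusive means no clear call, values can overlap the other calls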;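 further: labelled aptamer on streptavidin beads without GRK2 as a quench counter-screen; 100% = bead fluorescence of DMSO wells and lower means quenching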
Starred values were filed as active, the others as inactive; ? = inconclusive; . = no result given. This is a sample that favours compounds with a hit; in the whole collection about 1.6% have one here.

SMILES | PREPL inh | GRK2 aptamer HTS | GASC-1 inh | DSG3 Ab inh | VLA-4 inh | GRK2 CP1 | FAM quench CP1 | others
Cc1nc(NC(=O)COC(=O)/C=C/c2ccco2)c(Cl)cc1Cl | 22 | 21 | 5 | . | -5 | . | .
CC1CCN(CCOCCOc2ccccc2Br)CC1 | 11 | 95* | -17 | 102 | 13 | -2 | 98
c1ccc(C2Nc3ccccc3Oc3ccccc32)cc1 (stereo not drawn) | -5 | 52* | 14 | 92 | -1 | -18 | 96
N[C@@H](Cc1ccccc1)c1nnc2sc(SCc3ccccc3)nn12 | 24 | 55* | -11 | 96 | 11 | -13 | 127
CC1=C(C(=O)Nc2ccccc2C(=O)N2CCN(c3ccccc3)CC2)SCCO1 | . | . | . | 102 | . | . | .
O=C(Cc1coc2cc3c(cc12)CCC3)NC1CCCCCCC1 | -20 | 0 | -1 | 96 | -6 | . | .
CCCCNS(=O)(=O)c1ccc(Br)cc1N1CCC[C@H]1CO | . | 0 | . | 96 | . | . | .
CCC1CCCCN1CCCNC(=O)C1CCN(S(=O)(=O)N2CCCCC2)CC1 (stereo not drawn) | 7 | 15 | -3 | 92 | -2 | -41 | 112
CCCCCC(=O)N1CC2(CC(c3cccc(NC(=O)COc4ccc(Cl)cc4)c3)=NO2)C[C@@H]1C(N)=O (stereo partly drawn) | 38 | 4 | -1 | 105 | -7 | . | . | GRK2 CP2=-21;FAM quench SP=101
COc1ccc(Nc2nnc(-c3ccncc3)s2)cc1Cl | 4 | 0 | 3 | 112 | 0 | . | .
CCC12CC3CC(C1)CC(C(=O)NNC(N)=O)(C3)C2 | 2 | 0 | -2 | 113 | 7 | . | .
O=C1CN(C(=O)CSc2nc(-c3ccc(Cl)cc3)cs2)c2ccccc2N1 | -93 | 0 | -2 | 185 | 4 | . | .
COC(=O)c1cc(-c2ccc(Br)cc2)n[nH]1 | -10 | 54* | 29 | 105 | 19 | 3 | 96
CC(C)Cc1cc(C(=O)Nc2ccc3c(c2)OCO3)no1 | -6 | 74* | 10 | 99 | -19 | -17 | 94
COc1ccc(NC(=O)CSc2nc3c([nH]c4ccccc43)c(=O)n2C)c(OC)c1 | -8 | 97* | -1 | 49* | 4 | . | . | GRK2 CP2=0;FAM quench SP=96
COC(=O)C1=C/CCCN(C(c2ccccc2)c2ccccc2)/C=C\1C(=O)OC | . | . | . | 102 | . | . | .
O=C(O)CCc1nnc(SCC(=O)Nc2ccc(Br)cc2)[nH]c1=O | 4 | 1 | -2 | 104 | 3 | . | .
COc1ccc(-c2cc(=O)c3c(O)cc(OC4OC(COC5OC(C)C(O)C(O)C5O)C(O)C(O)C4O)cc3o2)cc1O (stereo not drawn) | 6 | 5 | ? | 101 | 0 | . | .
COc1ccccc1NC(=O)CCC(=O)OCc1ccc(Cl)cc1 | 6 | 97* | -5 | 90 | 4 | 2 | 111
O=C(Cc1ccccc1)NNC(=O)c1ccccc1C(=O)O | 2 | 0 | 6 | 106 | 0 | . | .
CC(=O)c1ccc(OCCCC(=O)NC2=NCCS2)cc1 | 8 | 39 | 0 | 99 | -1 | 5 | 94
Cc1ccc(CNc2ccc3c(c2)ncn3C)cc1 | 10 | 2 | -4 | . | 7 | . | .
Cc1cc(Cl)ccc1OCCCC(=O)NN | -54 | 0 | -2 | 101 | 1 | . | .
Cc1occc1C(=O)NNC(=O)C1CCCC1 | -4 | 2 | -4 | . | -1 | . | .
O=S(=O)(NCc1ccc2c(c1)OCO2)c1c(F)cc(F)cc1Br | -1 | 0 | -4 | 103 | 5 | . | .
SMILES | PREPL inh | GRK2 aptamer HTS | GASC-1 inh | DSG3 Ab inh | VLA-4 inh | GRK2 CP1 | FAM quench CP1 | others
O=C(COC(=O)C1CC1)Nc1ccc(Cl)cn1 | 7 | 53* | 1 | 102 | 10 | 4 | 96
COc1cc(CNC2CCCCCCC2)cc(Cl)c1OC | -10 | 0 | 6 | 92 | 19 | . | .
O=C(O)c1c2c(nc3ccc(S(=O)(=O)N4CCC(C(=O)N5CCCCC5)CC4)cc13)CCCC2 | 14 | 84* | -3 | 100 | -2 | -1 | 98
CCn1c(O)c(/C=C2\C=Nc3ccccc32)sc1=Nc1ccc(C)cc1 | 4 | 1 | 9 | 104 | 4 | . | .
Cc1nc(N2CCN(C(=O)c3ccco3)CC2)c2c3c(sc2n1)CCCC3 | 13 | 19 | -7 | 124 | -1 | -2 | 96
CCC1C(=O)Nc2nc(-c3ccccc3)c(-c3ccccc3)n2N=C1C (stereo not drawn) | 12 | 2 | -1 | 108 | -1 | . | .
COC(=O)c1ccc(CNC(=O)COC(=O)c2cc(Cl)nc(Cl)c2)cc1 | 9 | 4 | 0 | 97 | -17 | . | .
CC(=O)c1cccc(NC(=O)CCNS(=O)(=O)c2cccc3nonc23)c1 | 13 | 0 | -7 | 99 | -5 | . | .
CC[C@@H]1[C@H]2CCCC(=O)N3CC[C@@H](C[C@H]1O)[C@@H]23 | 12 | 3 | -29 | 105 | -10 | . | .
O=C(c1cccc(S(=O)(=O)N2CCc3ccccc32)c1)N1CCN(c2ccccc2)CC1 | . | . | . | 89 | . | 6 | 92
O=C(CCS(=O)(=O)c1ccc(Br)s1)N1CCc2ccccc21 | -45 | 0 | -19 | 103 | 3 | 2 | 98 | Aptamer quench=3.6
COc1cccc(Cn2c(=S)[nH]c3ccc(N4CCOCC4)cc3c2=O)c1 | 16 | 43* | 15 | 104 | -2 | -1 | 103
O=C(CSc1nc2[nH]ncc2c(=O)[nH]1)Nc1ccc(OC(F)(F)F)cc1 | -21 | 65* | -24 | 99 | -1 | -2 | 102
CC(=O)OCC1O[C@@H](O[C@@H]2C[C@H]3C(C)(C)[C@H](OC(C)=O)CC[C@]3(C)[C@H]3CC[C@]45C[C@]4(CC[C@H]5[C@@H](C)C[C@@H](O)[C@H](O)C(C)(C)O)[C@@]32C)[C@H](O)[C@@H](O)[C@@H]1O (stereo partly drawn) | 11 | 0 | -3 | . | -2 | . | .
